Measured values as given in PubChem BioAssay (Tox21).
Where “and” joins values, the source holds several entries; their conditions need not be identical. Identical values can stand only once. Records with an inconclusive call do not appear. The source holds several records for some structures; these can differ, active in one and inactive in another. Calls of active or inactive are those of the source. Unless noted, calls come from the whole dose curve; as a rule, active = well fitted curve in the direction sought with a large enough effect in the repeat runs; inconclusive = weak or mixed curves; inactive = no such curve, though single readings can be large; an effect the other way counts as inactive or inconclusive.

How the values were obtained:
[1] = qHTS assay to identify small molecule antagonists of the estrogen related receptor (ERR) signaling pathway from Tox21 library - cell viability counter screen (AID 1224834); note: nearly all actives have a fitted effect of over 30% in size; note: potency is the fitted concentration of half-maximal effect
How it was run: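 ERR reporter cells were plated 6 h before compound addition, then exposed to test compounds in DMSO for 17.5 h at 37 C. Viability was read as CellTiter-Fluor fluorescence after a 30-minute incubation at 37 C.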

[2] = biological target: Luciferin 4-monooxygenase (Photinus pyralis) (UniProt P08659); assay: qHTS assay to identify small molecule inhibitors of firefly luciferase (AID 1224835); note: nearly all actives have a fitted effect of over 25% in size; note: potency is the fitted concentration of half-maximal effect
Chain of Luciferin 4-monooxygenase (Photinus pyralis) (P08659 whole entry, looked up): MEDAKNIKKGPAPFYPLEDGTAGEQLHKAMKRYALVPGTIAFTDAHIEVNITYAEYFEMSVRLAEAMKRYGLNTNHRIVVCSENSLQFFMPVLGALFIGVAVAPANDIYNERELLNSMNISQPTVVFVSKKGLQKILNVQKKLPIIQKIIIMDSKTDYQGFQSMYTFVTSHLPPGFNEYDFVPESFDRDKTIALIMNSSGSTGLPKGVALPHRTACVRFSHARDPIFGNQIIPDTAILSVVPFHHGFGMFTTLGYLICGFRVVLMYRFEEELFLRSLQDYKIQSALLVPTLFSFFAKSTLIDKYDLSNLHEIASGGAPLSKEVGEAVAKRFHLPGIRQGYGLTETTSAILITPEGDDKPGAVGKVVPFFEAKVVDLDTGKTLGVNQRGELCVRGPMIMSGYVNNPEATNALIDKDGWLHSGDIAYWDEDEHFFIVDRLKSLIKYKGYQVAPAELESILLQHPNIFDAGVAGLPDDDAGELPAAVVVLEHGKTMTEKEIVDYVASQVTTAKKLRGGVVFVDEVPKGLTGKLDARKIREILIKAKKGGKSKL
How it was run: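 Quantitative HTS format; KM concentrations of both substrates. Purified P. pyralis FLuc activity quantified from luminescence images.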

[3] = qHTS assay to identify small molecule antagonists of the constitutive androstane receptor (CAR) signaling pathway - cell viability counter screen (AID 1224837); note: nearly all actives have a fitted effect of over 45% in size; note: potency is the fitted concentration of half-maximal effect
How it was run: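 HepG2 cells stably expressing hCAR and a CYP2B6-2.2kb reporter were plated and pre-incubated 4 hr at 37 C/5% CO2, then given compounds at 15 concentrations plus 50 nM CITCO (final). After 23 hr, viability was read by CellTiter-Fluor fluorescence.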

[4] = biological target: Nuclear receptor subfamily 1 group I member 3 (Homo sapiens) (UniProt Q14994); assay: qHTS assay to identify small molecule antagonists of the constitutive androstane receptor (CAR) signaling pathway (AID 1224838); note: nearly all actives have a fitted effect of over 40% in size; note: potency is the fitted concentration of half-maximal effect
Chain of Nuclear receptor subfamily 1 group I member 3 (Homo sapiens) (Q14994 whole entry, looked up): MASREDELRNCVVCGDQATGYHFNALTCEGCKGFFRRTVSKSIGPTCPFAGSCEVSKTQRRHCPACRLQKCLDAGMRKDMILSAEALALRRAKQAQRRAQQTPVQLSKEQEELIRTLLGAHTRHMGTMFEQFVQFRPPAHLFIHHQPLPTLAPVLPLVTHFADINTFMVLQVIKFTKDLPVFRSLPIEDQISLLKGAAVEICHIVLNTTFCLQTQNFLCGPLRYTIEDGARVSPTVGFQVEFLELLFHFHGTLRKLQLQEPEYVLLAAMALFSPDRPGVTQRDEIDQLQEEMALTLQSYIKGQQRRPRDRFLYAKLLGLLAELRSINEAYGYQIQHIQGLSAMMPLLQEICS
How it was run: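 HepG2 cells stably co-transfected with hCAR and a CYP2B6-2.2kb luciferase reporter were seeded 4 h before compound addition at 15 concentrations. Cells were stimulated with 50 nM CITCO (final) for 24 h at 37 C; luciferase luminescence was then read.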

[5] = biological target: Nuclear receptor subfamily 1 group I member 3 (Homo sapiens) (UniProt Q14994); assay: qHTS assay to identify small molecule agonists of the constitutive androstane receptor (CAR) signaling pathway (AID 1224839); note: nearly all actives have a fitted effect of over 15% in size; note: potency is the fitted concentration of half-maximal effect;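 for activation: HepG2 cells stably carrying human CAR and a CYP2B6 luciferase reporter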
How it was run: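 Luminescence read-out (ONE-Glo, 30 min, room temperature) from double-stable HepG2-CYP2B6-hCAR cells exposed 24 h to 15-point compound series in presence of 0.75 uM PK11195 final.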

[6] = qHTS assay to identify small molecule antagonists of the estrogen related receptor signaling pathway with the pleiotropic PPARgamma coactivator (PGC) from Tox21 10K library - cell viability counter screen (AID 1224840; active = well fitted cell-killing curve with a large enough effect in the repeat runs, not every such curve was filed as active; note: nearly all actives have a fitted effect of over 40% in size; note: potency is the fitted concentration of half-maximal effect)
How it was run: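 PGC/ERR cells were seeded at 2,000 cells/well and left 6 hours at 37 C/5% CO2 before pin-tool addition of compounds in DMSO. After 17.5 hours at 37 C, CellTiter-Fluor was added and fluorescence read 30 minutes later.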

[7] = qHTS assay to identify small molecule antagonists of the estrogen related receptor signaling pathway with the pleiotropic PPARgamma coactivator (PGC) from Tox21 10K library (AID 1224841; call rule not given here; note: actives are mostly falling curves and most rising ones were filed inactive; nearly all actives have a fitted effect of over 50% in size; note: potency is the fitted concentration of half-maximal effect)
How it was run: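 PGC/ERR reporter cells were seeded at 2,000 cells/well and held 6 hours at 37 C/5% CO2 before pin-tool addition of compounds in DMSO. After 18 hours at 37 C, One-Glo was added and luminescence read after 30 minutes at room temperature.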

[8] = qHTS assay to identify small molecule agonists of the estrogen related receptor signaling pathway with the pleiotropic PPARgamma coactivator (PGC) from Tox21 10K library (AID 1224842); note: nearly all actives have a fitted effect of over 15% in size
How it was run: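 PGC/ERR reporter cells (NTP line) were seeded 2,000 per well, rested 6 h at 37 C/5% CO2, then pin-dosed with compounds in DMSO for 18 h at 37 C; luciferase read by One-Glo luminescence after 30 min at room temperature.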

[9] = qHTS assay to identify small molecule agonists of the hypoxia (HIF-1) signaling pathway - cell viability counter screen (AID 1224844; calls by dose curve; note: nearly all actives have a fitted effect of over 50% in size; note: potency is the fitted concentration of half-maximal effect)
How it was run: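 HRE-bla ME-180 cells in medium with 0.5% dialyzed FBS were preincubated 5 hrs at 37C, exposed to compounds for 17 hrs, then viability was read as CellTiter-Glo luminescence after 30 min at room temperature, in the reporter wells.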

[10] = qHTS assay to identify small molecule agonists of H2AX (AID 1224845; active = well fitted activation curve with a large enough effect in the signal ratio in the repeat runs, not every such curve was filed as active; the % refers to the signal ratio)
How it was run: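 Wild-type CHO-K1 cells plated overnight, then exposed 3 hr at 37C to compounds at 15 concentrations (0.76% DMSO). Lysed, then HTRF anti-pH2AX(S139)-cryptate/anti-H2AX-d2 detection after 24 hr at room temperature; emissions 665 and 620 nm.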

[11] = qHTS assay to identify small molecule agonists of the hypoxia (HIF-1) signaling pathway (AID 1224846; active = well fitted activation curve with a large enough effect in the signal ratio in the repeat runs, not every such curve was filed as active; the % refers to the signal ratio)
How it was run: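 HRE-bla ME-180 cells (beta-lactamase reporter under hypoxia response element) were plated at 2,000 cells/well in medium with 0.5% dialyzed FBS, rested 5 hrs, then given compounds in DMSO for 17 hrs at 37C, 5% CO2. Reporter induction was read with CCF4-AM FRET substrate.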

[12] = qHTS assay to identify small molecule agonists of H2AX - cell viability counter screen (AID 1224847; calls by dose curve; note: nearly all actives have a fitted effect of over 30% in size; note: potency is the fitted concentration of half-maximal effect)
How it was run: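 CHO-K1 wt, 1000 cells/well, o/n 37C; cpds 15 conc, 3 h 37C, 0.76% DMSO; CellTiter-Glo, 30 min RT, luminescence.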

[13] = qHTS assay to identify small molecule antagonists of the estrogen related receptor (ERR) signaling pathway from Tox21 library (AID 1224848); note: nearly all actives have a fitted effect of over 50% in size; note: potency is the fitted concentration of half-maximal effect
How it was run: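 Screening used an ERR reporter line supplied by NTP, exposed for 18 h at 37 C to library compounds delivered in DMSO. Signal was luciferase luminescence developed with ONE-Glo at room temperature for 30 min.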

[14] = qHTS assay to identify small molecule agonists of the estrogen related receptor (ERR) signaling pathway from Tox21 library (AID 1224849; calls by dose curve; note: nearly all actives have a fitted effect of over 15% in size); details: ERR reporter cell line, ONE-Glo luciferase, 18 h; at 92.4 µM (top of the series)
How it was run: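 ERR reporter cell line (NTP) seeded, rested 6 h at 37 C/5% CO2, then pinned with Tox21 compounds in DMSO. After 18 h at 37 C, ONE-Glo luciferase luminescence was read following 30 min at room temperature.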

[15] = qHTS RealTime-Glo MT Cell Viability Assay in HepG2 cells - 24 hour (AID 1224867); note: nearly all actives have a fitted effect of over 50% in size
How it was run: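 Cells + NanoLuc/prosubstrate dispensed (600 cells/well) → 5 h at 37 C/5% CO2 → compounds in DMSO transferred → 40 h incubation at 37 C, luminescence read at 0, 8, 16, 24, 32, 40 h.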

[16] = A CellTox Green Cytotoxicity Assay to monitor cytotoxicity in HEK293 cells - 0 hour (AID 1224869); note: nearly all actives have a fitted effect of over 50% in size; note: potency is the fitted concentration of half-maximal effect
How it was run: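 HEK293 cells premixed with CellTox Green dye were seeded at 600 cells/well and left 5 h at 37 C/5% CO2 before pin transfer of 23 nL compound in DMSO. Fluorescence from dye bound to dead-cell DNA was read during 40 h treatment.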

[17] = biological target: Thyrotropin receptor (Homo sapiens) (UniProt P16473); assay: qHTS assay to identify small molecule agonists of the thyroid stimulating hormone receptor (TSHR) signaling pathway (AID 1224843; calls by dose curve; note: nearly all actives have a fitted effect of over 45% in size; note: potency is the fitted concentration of half-maximal effect)
Chain of Thyrotropin receptor (Homo sapiens) (P16473 whole entry, looked up): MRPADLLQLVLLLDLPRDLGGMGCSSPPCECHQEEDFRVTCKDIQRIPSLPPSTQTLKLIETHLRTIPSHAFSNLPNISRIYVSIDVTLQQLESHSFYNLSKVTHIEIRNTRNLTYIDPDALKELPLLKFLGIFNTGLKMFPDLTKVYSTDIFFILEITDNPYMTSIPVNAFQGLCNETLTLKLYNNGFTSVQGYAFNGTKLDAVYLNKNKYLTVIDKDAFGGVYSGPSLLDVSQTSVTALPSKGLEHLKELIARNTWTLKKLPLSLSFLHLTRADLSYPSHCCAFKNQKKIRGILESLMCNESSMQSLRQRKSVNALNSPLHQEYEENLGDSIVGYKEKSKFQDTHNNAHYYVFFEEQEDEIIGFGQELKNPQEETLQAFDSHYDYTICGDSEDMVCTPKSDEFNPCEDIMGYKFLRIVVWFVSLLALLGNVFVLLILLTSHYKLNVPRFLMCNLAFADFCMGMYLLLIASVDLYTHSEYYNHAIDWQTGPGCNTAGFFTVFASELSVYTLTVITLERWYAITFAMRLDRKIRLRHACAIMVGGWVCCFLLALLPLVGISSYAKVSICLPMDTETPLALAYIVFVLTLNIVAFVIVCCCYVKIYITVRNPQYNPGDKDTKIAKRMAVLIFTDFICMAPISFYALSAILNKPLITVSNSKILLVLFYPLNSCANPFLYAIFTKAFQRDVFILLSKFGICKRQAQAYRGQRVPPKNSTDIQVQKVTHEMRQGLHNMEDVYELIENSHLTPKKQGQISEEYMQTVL
How it was run: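 Cell line HEK293 with TSHR; density 800/well. Exposure 30 min RT. Readout HTRF cAMP (cAMP-d2/anti-cAMP-cryptate), 1 h RT before reading.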

[18] = qHTS RealTime-Glo MT Cell Viability Assay in HEK293 cells - 32 hour (AID 1224868); note: nearly all actives have a fitted effect of over 50% in size; note: potency is the fitted concentration of half-maximal effect
How it was run: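 Tox21 10K qHTS, HEK293, 600 cells/well, RealTime-Glo reagent co-dispensed with cells; 5 h preincubation, compound by pintool, 37 C, luminescence at 0–40 h.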

[19] = qHTS assay to identify small molecule agonists of the constitutive androstane receptor (CAR) signaling pathway - cell viability counter screen (AID 1224836); note: nearly all actives have a fitted effect of over 45% in size
How it was run: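 Viability read-out: CellTiter-Fluor fluorescence after 23 h compound exposure at 37 C/5% CO2 in double-stable HepG2-CYP2B6-hCAR cells, with PK11195 present at 0.75 uM final; compounds tested in 15-point titration.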
% is set by controls: 0 for no effect and ±100 for the full control effect.

Nc1c(Cl)cc([N+](=O)[O-])cc1Cl
active: Potency [7] 48.9 µM and 27.3 µM | Potency [13] 30.8 µM and 24.3 µM
inactive: Potency [1] | Potency [2] | Potency [3] | Potency [4] | Potency [5] | Potency [6] | Potency [8] | Potency [9] | Potency [10] | outcome [11] | Potency [12] | activity change, positive = activation [14] -38.6% and -54.4% | Potency [15] | Potency [16]

O=[N+]([O-])c1ccc(O)c([N+](=O)[O-])c1
inactive: Potency [2] | Potency [4] | Potency [5] | Potency [8] | Potency [17] | Potency [9] | Potency [10] | outcome [11] | activity change, positive = activation [14] -36.7% and -43.4% | Potency [15] | Potency [18] | Potency [16]
active: Potency [1] 27.4 µM and 27.3 µM | Potency [3] 30.8 µM | Potency [6] 30.8 µM and 27.3 µM | Potency [7] 30.8 µM and 21.7 µM | Potency [13] 21.8 µM and 21.7 µM

c1nc[nH]n1
inactive: Potency [1] | Potency [2] | Potency [3] | Potency [4] | Potency [5] | Potency [6] | Potency [7] | Potency [8] | Potency [17] | Potency [9] | Potency [10] | outcome [11] | Potency [12] | Potency [13] | activity change, positive = activation [14] 1.27% and 6.15% | Potency [15] | Potency [18] | Potency [16]

c1ccc(-c2cccc(-c3ccccc3)c2)cc1
inactive: Potency [1] | Potency [19] | Potency [3] | Potency [6] | Potency [17] | Potency [9] | Potency [10] | outcome [11] | Potency [12] | Potency [15] | Potency [16]
active: Potency [2] 9.03 µM and 7.96 µM

NC(=S)Nc1ccccc1
49.8 µM (active) and inactive: Potency [16]
inactive: Potency [2] | Potency [19] | Potency [3] | Potency [6] | Potency [17] | Potency [9] | Potency [10] | outcome [11] | Potency [12] | Potency [15]
22 µM (active) and inactive: Potency [1]
5.59 µM (active) and inactive: Potency [18]

O=[N+]([O-])c1c(Cl)c(Cl)c(Cl)c(Cl)c1Cl
inactive: Potency [1] | Potency [2] | Potency [3] | Potency [4] | Potency [6] | Potency [9] | Potency [10] | outcome [11] | Potency [12] | Potency [15] | Potency [16]

CC(C)NC(C)C
inactive: Potency [1] | Potency [2] | Potency [3] | Potency [6] | Potency [17] | Potency [9] | Potency [10] | outcome [11] | Potency [12] | Potency [15] | Potency [18] | Potency [16]

Cc1ccc(N)c(N)c1
active: Potency [2] 15.9 µM and 2.52 µM | Potency [5] 27.4 µM and 24.3 µM
inactive: Potency [3] | Potency [4] | Potency [6] | Potency [17] | Potency [9] | Potency [10] | outcome [11] | Potency [12] | Potency [15] | Potency [16]

Cc1ccc(OP(=O)(Oc2ccc(C)cc2)Oc2ccc(C)cc2)cc1
active: Potency [17] 12.2 µM and 30.6 µM
inactive: Potency [1] | Potency [2] | Potency [3] | Potency [6] | Potency [7] | Potency [8] | Potency [9] | Potency [10] | outcome [11] | Potency [13] | activity change, positive = activation [14] -19.4% and -4.77% | Potency [15] | Potency [18] | Potency [16]

Clc1nc(Cl)nc(Cl)n1
inactive: Potency [1] | Potency [19] | Potency [3] | Potency [4] | Potency [5] | Potency [6] | Potency [9] | Potency [10] | outcome [11] | Potency [12] | Potency [15] | Potency [18] | Potency [16]

CCCCNC(=O)n1c(NC(=O)OC)nc2ccccc21
active: Potency [2] 63 µM | Potency [5] 54.2 µM
inactive: Potency [1] | Potency [3] | Potency [4] | Potency [6] | Potency [17] | Potency [9] | Potency [10] | outcome [11] | Potency [12] | Potency [15] | Potency [16]

Cc1c(COC(=O)[C@@H]2[C@H](/C=C(\Cl)C(F)(F)F)C2(C)C)cccc1-c1ccccc1
53.2 µM (active) and inactive: Potency [4]
inactive: Potency [1] | Potency [2] | Potency [3] | Potency [5] | Potency [6] | Potency [9] | Potency [10] | outcome [11] | Potency [15] | Potency [16]
active: Potency [18] 21.4 µM

CC(C)=CC1C(C(=O)OCc2coc(Cc3ccccc3)c2)C1(C)C (centres undefined)
active: Potency [5] 34.4 µM and 27.3 µM
inactive: Potency [1] | Potency [2] | Potency [3] | Potency [4] | Potency [6] | Potency [9] | Potency [10] | outcome [11] | Potency [15] | Potency [18] | Potency [16]

C#CCOS(=O)OC1CCCCC1Oc1ccc(C(C)(C)C)cc1 (centres undefined)
inactive: Potency [4] | Potency [6] | Potency [8] | Potency [10] | activity change, positive = activation [14] -66% and -59.3% | Potency [16]
active: Potency [1] 4.33 µM | Potency [7] 3.86 µM and 3.06 µM | Potency [17] 12.2 µM and 24.3 µM | Potency [9] 43.6 µM | Potency [12] 4.5 µM | Potency [13] 1.37 µM and 1.54 µM
inactive and 5.45 µM (active): Potency [5]
